Measurements: PubChem BioAssay AID651744 (Broad Institute, 2012)
The whole screen tested about 5,600 compounds, of which about 3,100 (55%) were called active. Not shown: some 3% with an inconclusive outcome. The set was probably picked from earlier hits. Not all results are given here. A number with no mark means an inactive call.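 The calls were made as follows: active = mean loss of cell viability signal at or above a set limit, and enough replicates individually reaching it; inconclusive = meets only the mean limit or only the replicate share; inactive = meets neither condition.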

Experiment: viability loss of mouse 3T3 cells – cell-based, cherry-pick, single point, set 2, cytotoxicity control, confirmation (AID 651744);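 also: 0% = median of neutral control wells and 100% = median of positive control wells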
Details: NIH/3T3 viability, CellTiter-Glo ATP luminescence, 90 h; at 24.9 µM; stronger effect = higher value

| Compound | inhibition |
| --- | --- |
| COc1ccc(C#Cc2ccc([C@H]3[C@H](CO)N4CCCCN(C(=O)Cc5ccccc5)C[C@@H]34)cc2)cc1 | 106% (active) |
| C/C=C/c1ccc([C@H]2[C@H](CO)N3CCCCN(C(=O)Cc4ccncc4)C[C@@H]23)cc1 | 3.85% |
| COc1ccc(-c2ccc([C@H]3[C@H](CO)N4CCCCN(C(=O)Cc5ccncc5)C[C@@H]34)cc2)cc1 | 18.4% |
| O=C(Cc1ccccn1)N1CCCCN2[C@@H](CO)[C@@H](c3ccc(C#Cc4ccccc4)cc3)[C@@H]2C1 | 103% (active) |
| O=C(Cc1cccnc1)N1CCCCN2[C@@H](CO)[C@H](c3ccc(C#CC4CCCC4)cc3)[C@@H]2C1 | 105% (active) |
